High-throughput results from PubChem BioAssay.
Shown are actives, neighbours in structure and some others; about 9.2% of the full set was active somewhere.
FLuc counter: qHTS profiling assay for firefly luciferase inhibitor/activator using purifed enzyme and Km concentrations of substrates (counterscreen for miR-21 project); Luciferin 4-monooxygenase (Photinus pyralis), P08659; purified FLuc, Km substrates, luminescence inhibition; Potency, µM (top dose mostly 57.5 µM), usual class: inhibitors; 6.9% of 360,000 active; note: nearly all actives have a fitted effect of over 55% in size
Target sequence (P08659 whole entry, looked up): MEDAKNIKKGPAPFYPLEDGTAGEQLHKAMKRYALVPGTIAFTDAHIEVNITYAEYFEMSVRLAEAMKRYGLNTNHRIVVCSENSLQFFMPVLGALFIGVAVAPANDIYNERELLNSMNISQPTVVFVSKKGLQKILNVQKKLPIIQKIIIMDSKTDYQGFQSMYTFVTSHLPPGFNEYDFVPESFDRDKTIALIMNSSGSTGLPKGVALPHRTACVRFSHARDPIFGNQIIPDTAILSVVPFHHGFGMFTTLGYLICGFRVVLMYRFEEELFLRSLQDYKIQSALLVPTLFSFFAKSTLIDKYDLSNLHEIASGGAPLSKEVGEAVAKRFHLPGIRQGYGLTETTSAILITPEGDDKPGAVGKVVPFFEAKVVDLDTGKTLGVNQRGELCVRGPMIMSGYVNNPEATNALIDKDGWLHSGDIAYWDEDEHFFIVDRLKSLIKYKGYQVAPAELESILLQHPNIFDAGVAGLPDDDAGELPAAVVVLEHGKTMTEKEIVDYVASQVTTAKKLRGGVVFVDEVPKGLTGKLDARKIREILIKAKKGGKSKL
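Purified P. pyralis luciferase (10nM final) with 10uM D-luciferin and 10uM ATP (Km levels) in 50mM Tris acetate pH 7.5, 10mM Mg acetate, 0.01% Tween-20, 0.05% BSA; qHTS 6-point titration, ~60 µM downward; luminescence read.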
ELG1 DNA repair: qHTS screen for small molecules that inhibit ELG1-dependent DNA repair in human embryonic kidney (HEK293T) cells expressing luciferase-tagged ELG1. HEK293T ELG1-luciferase reporter, luminescence, 16 h; DNA damage induced by 5-fluorouridine. Potency, µM (doses to about 46.1 µM), hits mostly inhibitors. 2.3% of 330,000 active. AID 504467, 2011; note: nearly all actives have a fitted effect of over 55% in size
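Overnight (16 hr) co-exposure of 2,000 cells/well to 5-fluorouridine and compound at 37 °C preceded detection. Luciferase was quantified via ONE-Glo luminescence; loss of signal denotes inhibition.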
NPC1 prom act: qHTS Assay for NPC1 Promoter Activators; Huh7 NPC1 promoter luciferase reporter, 24 h; Potency, µM (doses to about 9.22 µM), usual class: activators; 2.4% of 320,000 active; note: nearly all actives have a fitted effect of over 60% in size
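Cells: Huh7 expressing luciferase under the NPC1 promoter, 1500/well. Seeded 2 h, compound added, incubated 24 h at 37 °C. Luciferase reagent, 10 min ambient, then luminescence.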
ELG1 genotoxic: qHTS screen for small molecules that induce genotoxicity in human embryonic kidney (HEK293T) cells expressing luciferase-tagged ELG1 | 1.3% of 330,000 active | HEK293T ELG1-luciferase reporter, luminescence, 16 h | Potency, µM (highest dose often 46 µM), hits mostly activators | AID 504466, 2011; note: nearly all actives have a fitted effect of over 60% in size
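Quantitative HTS format in 1536-well plates. HEK293T ELG1-luciferase reporter cells receive test compound and are incubated 16 hr at 37 °C, 5% CO2; ONE-Glo added, 30 min room temperature, then luminescence read.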
Rab9 promoter act: qHTS Assay for Rab9 Promoter Activators; Potency, µM (doses to about 9.22 µM), hits mostly activators; Huh7 Rab9 promoter-luciferase reporter, luminescence, 24 h; AID 485297, 2010; 2.8% of 320,000 active; note: nearly all actives have a fitted effect of over 60% in size
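Using Huh7 cells stably transfected with Rab9 promoter–luciferase, compounds were incubated 24 h at 37 °C, 5% CO2; luciferase luminescence was read 10 min after reagent addition.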
SMN2 splice up: qHTS Assay for Enhancers of SMN2 Splice Variant Expression. HEK293 SMN2-luciferase splicing reporter, luminescence, 30-36 h. Potency, µM (highest dose often 46.1 µM), usual class: activators. 2.8% of 210,000 active. AID 1458, 2008; note: nearly all actives have a fitted effect of over 55% in size
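HEK293 cells carry an SMN2 minigene-luciferase reporter in which exon 7 inclusion puts luciferase in frame. Cells were seeded at 2000 cells/well, attached for 10-12 hours, then exposed to compounds for 30-36 hours at 37C before ONE-Glo luminescence.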
A number is an active result. Calls come from the whole dose curve; as a rule, active = well fitted curve in the direction sought with a large enough effect; inconclusive = small, poorly fitted or top-dose-only effect, or another doubt; inactive = no such curve, though single readings can be large; an effect the other way counts as inactive or inconclusive.

Screening CCc1cccc(NC(=O)CSc2nncn3c2cc2sccc23)c1 returned FLuc counter inactive.
For CCOC(=O)C1=C(C)Nc2ccccc2N/C1=N\S(=O)(=O)c1ccccc1 the results were FLuc counter inactive, ELG1 DNA repair inactive, NPC1 prom act inactive, ELG1 genotoxic inactive and Rab9 promoter act inactive.
For O=C1C2C3C=CC(CO)(O3)C2C(=O)N1c1ccc(-c2ccccc2)cc1 (stereo not drawn) the results were FLuc counter 19µM, ELG1 DNA repair inconclusive, NPC1 prom act inactive, ELG1 genotoxic inconclusive, Rab9 promoter act inactive and SMN2 splice up inactive.
`Cc1onc(-c2c(F)cccc2Cl)c1C(=O)OCC(=O)c1c[nH]c2ccccc12` gave FLuc counter inactive, ELG1 DNA repair 23µM, NPC1 prom act inactive, ELG1 genotoxic inactive and Rab9 promoter act inactive.
Screening O=C(O/N=C1\CCCc2ccccc21)c1cccc(Cl)c1 returned FLuc counter 3µM, ELG1 DNA repair inactive, NPC1 prom act inactive, ELG1 genotoxic inactive, Rab9 promoter act inactive and SMN2 splice up inactive.
For COc1ccc(-c2noc(-c3ccc(Br)o3)n2)cc1 the results were FLuc counter 2.4µM, ELG1 DNA repair inconclusive, NPC1 prom act 3.2µM, ELG1 genotoxic inconclusive and Rab9 promoter act 2µM.
Screening O=C(Cn1ncc(Cl)c(Cl)c1=O)NC1CCCCC1 returned ELG1 DNA repair inconclusive, NPC1 prom act inactive, ELG1 genotoxic inactive and Rab9 promoter act inactive.
For Cc1noc(/C=C/Nc2ccc(F)cc2F)c1[N+](=O)[O-] the results were FLuc counter 2.13µM, ELG1 DNA repair inconclusive, NPC1 prom act inconclusive, ELG1 genotoxic 16.4µM, Rab9 promoter act 1.41µM and SMN2 splice up 3.98µM.
`COc1ccc2oc(C(=O)N3CCCc4ccccc43)c(C)c2c1` gave FLuc counter 19µM, ELG1 DNA repair inconclusive, NPC1 prom act inconclusive, ELG1 genotoxic inactive and Rab9 promoter act inconclusive.
Screening CC(=O)Nc1nc(-c2cccs2)cs1 returned FLuc counter inconclusive, ELG1 DNA repair inconclusive, NPC1 prom act inconclusive, ELG1 genotoxic inactive, Rab9 promoter act inactive and SMN2 splice up inactive.
Cc1ccccc1C(=O)c1cccn1CC(=O)NCc1ccc2c(c1)OCO2 was read as FLuc counter inconclusive, ELG1 DNA repair inactive, NPC1 prom act inactive, ELG1 genotoxic inactive, Rab9 promoter act inactive and SMN2 splice up inactive.
CCc1ccc(NC(=S)Nc2cccc(OC)c2)cc1 was read as FLuc counter 21µM, ELG1 DNA repair inconclusive, NPC1 prom act inactive, ELG1 genotoxic inactive, Rab9 promoter act inactive and SMN2 splice up inactive.
For CCc1ccccc1N(CC)C(=O)c1c(C)oc2ncn(C)c(=O)c12 the results were FLuc counter inactive.
Screening CC1N=C2c3ccccc3N=C(SCC(=O)NCc3ccc(Cl)cc3)N2C1=O (stereo not drawn) returned FLuc counter inactive.
For COc1cc(C2Nc3ccccc3C(=O)N2c2ccc(Cl)cc2)c(Cl)cc1OCC(=O)O (stereo not drawn) the results were FLuc counter inconclusive, ELG1 DNA repair inconclusive, NPC1 prom act 3.16µM, ELG1 genotoxic inconclusive, Rab9 promoter act 2.51µM and SMN2 splice up 12.6µM.
`COc1cc(/C=C(\C#N)C(N)=O)cc(CSc2nc3ccccc3s2)c1O` gave SMN2 splice up inactive.
Screening COc1ccc(CNC(=O)c2ccc(N(C)S(=O)(=O)c3ccc(C)cc3)cc2)cc1 returned FLuc counter inactive, ELG1 DNA repair 20.6µM, NPC1 prom act inactive, ELG1 genotoxic inactive and Rab9 promoter act inactive.
For Cc1ccc(S(=O)(=O)N2CCCc3cc(NS(=O)(=O)c4ccccc4)ccc32)cc1 the results were FLuc counter inactive.
Screening O=C(Nc1ccc2c(c1)OCO2)c1ccncc1 returned FLuc counter inactive, ELG1 DNA repair inconclusive, NPC1 prom act inactive, ELG1 genotoxic inactive, Rab9 promoter act inactive and SMN2 splice up inactive.
`CCn1cc(Br)c(C(=O)Nc2ccc(C(=O)OC(C)C)cc2)n1` gave FLuc counter 15.1µM, ELG1 DNA repair inactive, NPC1 prom act inconclusive, ELG1 genotoxic inactive, Rab9 promoter act inconclusive and SMN2 splice up inactive.
`CCC(C)(C)NC(=O)CCCSc1nc2ccccc2s1` gave FLuc counter 24µM, ELG1 DNA repair inactive, NPC1 prom act inconclusive, ELG1 genotoxic inactive, Rab9 promoter act inconclusive and SMN2 splice up inconclusive.
For Cc1cc(C)n2nc(-c3cccnc3)nc2n1 the results were FLuc counter inactive, ELG1 DNA repair inactive, NPC1 prom act inactive, ELG1 genotoxic inactive, Rab9 promoter act inactive and SMN2 splice up inactive.
COC(=O)NNC(=O)c1ccccc1OC was read as FLuc counter inactive, ELG1 DNA repair inactive, NPC1 prom act inactive, ELG1 genotoxic inactive, Rab9 promoter act inactive and SMN2 splice up inactive.
`Cc1cc2c(=O)oc(-c3ccccc3Br)nc2s1` gave FLuc counter 7.6µM, ELG1 DNA repair inactive, NPC1 prom act inactive, ELG1 genotoxic inactive and Rab9 promoter act inactive.
`Cc1ccc(-c2cc(C(=O)Nc3ccc(S(=O)(=O)N4CC(C)OC(C)C4)cc3)[nH]n2)c(O)c1` (stereo not drawn) gave FLuc counter inactive, ELG1 DNA repair inactive, NPC1 prom act inactive, ELG1 genotoxic inactive and Rab9 promoter act inactive.
CCCc1cc(N2CCN(c3ccccc3F)CC2)n2cnnc2n1 was read as FLuc counter inactive and SMN2 splice up inactive.
Cc1cc(Cl)nc(-c2ccccc2)n1 was read as FLuc counter inactive, ELG1 DNA repair inactive, NPC1 prom act inactive, ELG1 genotoxic inactive and Rab9 promoter act inactive.
C=CCN1C(=O)/C(=C/c2ccc(O)c(OC)c2)S/C1=N/c1nccs1 was read as FLuc counter inactive, ELG1 DNA repair 23.1µM, NPC1 prom act inactive, ELG1 genotoxic inactive, Rab9 promoter act inactive and SMN2 splice up inactive.
For COc1ccc(S(=O)(=O)N[C@@H](CSCc2ccccc2)C(=O)O)cc1 the results were FLuc counter inactive, ELG1 DNA repair inactive, NPC1 prom act inactive, ELG1 genotoxic inactive and Rab9 promoter act inactive.
`COC(C[C@@H](O)C[C@H](O)COCc1ccccc1)OC` gave FLuc counter inactive, ELG1 DNA repair inactive, NPC1 prom act inactive, ELG1 genotoxic inactive and Rab9 promoter act inactive.
Screening COc1ccc(CCNC(=O)C(NS(=O)(=O)c2cccc3nsnc23)C(C)C)cc1OC (stereo not drawn) returned FLuc counter inactive, ELG1 DNA repair inactive, NPC1 prom act inactive, ELG1 genotoxic inactive and Rab9 promoter act inactive.
